Test results reported in the supplement of paper PMC8975748.
Where a name gives a salt, the structure may show the parent alone.

Tested on: Saccharomyces cerevisiae BY4741 SeMeCo community
Assay: z-score of prototroph abundance vs DMSO median; higher = larger share of this subpopulation than in DMSO controls
Details: 10 µM; 24 h; SM minimal medium; subpopulation (auxotrophy): Prototroph
Experimental: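 Fluorescent four-plasmid SeMeCo (self-establishing metabolically cooperating S. cerevisiae BY4741 community; plasmids pH-mRuby2, pL-mWasabi, pU-eCFP, pM-TagRFP657) was grown 24 h in minimal SM medium with each Selleck FDA-approved drug at 10 µM in 384-well plates. Cells were fixed and imaged by high-content confocal microscopy. For each auxotrophic subpopulation (and the prototroph), a z-score gives the deviation from the DMSO vehicle-control population median.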

| Compound | z-score of prototroph abundance |
| --- | --- |
| CN(C)[C@@H]1C(=O)C(C(N)=O)=C(O)[C@@]2(O)C(=O)C3=C(O)c4c(O)cccc4[C@@](C)(O)[C@H]3[C@H](O)[C@@H]12 [Oxytetracycline Dihydrate] | 0.77 |
| C[C@@H]1O[C@@H](O[C@H]2C[C@@H](O)[C@]3(CO)[C@H]4[C@H](O)C[C@]5(C)[C@@H](C6=CC(=O)OC6)CC[C@]5(O)[C@@H]4CC[C@]3(O)C2)[C@H](O)[C@H](O)[C@H]1O [Ouabain] | 0.81 |
| CN(C)[C@@H]1C(=O)C(C(N)=O)=C(O)[C@@]2(O)C(=O)C3=C(O)c4c(O)ccc(Cl)c4[C@@](C)(O)[C@H]3C[C@@H]12 [Chlortetracycline HCl] | 0.13 |
| C[N+]1(C)[C@@H]2C[C@@H](OC(=O)[C@H](CO)c3ccccc3)C[C@H]1[C@@H]1O[C@@H]12 [Methscopolamine] | -0.68 |
| CC1(C)SC2C(N)C(=O)N2C1C(=O)O (centres undefined) [6-Aminopenicillanic acid] | 0.04 |
| CNC1CC(N)C(O)C(OC2OC(CO)C(O)C3OC4(OC(C(N)CO)C(O)C(O)C4O)OC23)C1O (centres undefined) [Hygromycin B] | 0.64 |
| COc1ccc2c(c1)[C@]13CCCC[C@@H]1[C@H](C2)N(C)CC3 [Dextromethorphan hydrobromide hydrate] | 0.38 |
| CN(C)C(=O)Oc1ccc[n+](C)c1 [Pyridostigmine Bromide] | -0.27 |
| C[N+](C)(C)CCCCCCCCCC[N+](C)(C)C [Decamethonium Bromide] | 0.58 |
| CN1[C@@H]2CC[C@H]1C[C@@H](OC(=O)C(CO)c1ccccc1)C2 (some centres undefined) [Atropine sulfate monohydrate] | 0.64 |
| CN1C(=O)COc2c(C(=O)NC3CN4CCC3CC4)cc(Cl)cc21 (centres undefined) [Azasetron HCl] | 0.42 |
| CCN(CC)CCOC(=O)C(O)(c1ccccc1)c1ccccc1 [Benactyzine hydrochloride] | -0.56 |
| CC(C)=CCOc1c2occc2cc2ccc(=O)oc12 [Imperatorin] | -0.8 |
| CN1c2ccccc2C(NCCCCCCC(=O)O)c2ccc(Cl)cc2S1(=O)=O (centres undefined) [Tianeptine sodium] | 0 |
| COc1ccc(C=O)cc1 [p-Anisaldehyde] | 1.5 |
| CN1[C@@H]2C[C@@H](OC(=O)[C@H](CO)c3ccccc3)C[C@H]1[C@@H]1O[C@@H]12 [Scopolamine HBr] | 0.86 |
| CN[C@@H]1[C@@H](O)[C@@H](O[C@@H]2[C@@H](O)[C@H](O[C@H]3O[C@H](CN)CC[C@H]3N)[C@@H](N)C[C@H]2N)OC[C@]1(C)O.CN[C@@H]1[C@@H](O)[C@@H](O[C@@H]2[C@@H](O)[C@H](O[C@H]3O[C@H]([C@@H](C)N)CC[C@H]3N)[C@@H](N)C[C@H]2N)OC[C@]1(C)O.CN[C@@H]1[C@@H](O)[C@@H](O[C@@H]2[C@@H](O)[C@H](O[C@H]3O[C@H]([C@@H](C)NC)CC[C@H]3N)[C@@H](N)C[C@H]2N)OC[C@]1(C)O [Gentamicin Sulfate] | 0.63 |

| Compound | z-score of prototroph abundance |
| --- | --- |
| O=c1[nH]c2ccccc2n1CCCN1CCC(n2c(=O)[nH]c3cc(Cl)ccc32)CC1 [Domperidone] | -0.65 |
| NC(=O)CN1CCCC1=O [Piracetam] | -1.9 |
| Oc1cc(Cl)ccc1Oc1ccc(Cl)cc1Cl [Triclosan] | 2.53 |
| NCCc1c[nH]c2ccc(O)cc12 [Serotonin HCl] | 0.67 |
| O=c1cccc2n1C[C@@H]1CNC[C@H]2C1 [Cytisine] | 0.46 |
| CC(C)N(CCC(C(N)=O)(c1ccccc1)c1ccccn1)C(C)C (centres undefined) [Disopyramide] | -0.35 |
| Cc1cc(C(C#N)c2ccc(Cl)cc2)c(Cl)cc1NC(=O)c1cc(I)cc(I)c1O (centres undefined) [Closantel] | 0 |
| CC(=O)OCC1=C(C(=O)O)N2C(=O)C(N)C2SC1 (centres undefined) [7-Aminocephalosporanic acid] | 0.2 |
| C[C@H]1O[C@H](O[C@H]2[C@H](O)[C@@H](O)[C@@H](O)[C@H](O)[C@@H]2O)[C@@H](N)C[C@@H]1NC(=N)C(=O)O [Kasugamycin hydrochloride] | 0.23 |
| CCN(C)C(=O)Oc1cccc([C@H](C)N(C)C)c1 [Rivastigmine Tartrate] | 0.28 |
| C[N+]12CCC(CC1)C(OC(=O)C(O)(c1ccccc1)c1ccccc1)C2 (centres undefined) [Clidinium Bromide] | 0.13 |
| N[C@@H]1C[C@H]1c1ccccc1 [Tranylcypromine (2-PCPA) HCl] | 0.44 |
| Nc1ccncc1 [4-Aminopyridine] | -0.05 |
| CCN(C)C(=O)Oc1cccc([C@H](C)N(C)C)c1 [Rivastigmine] | -0.39 |
| CCCCCCCCCCCCCCCC[n+]1ccccc1 [Cetylpyridinium Chloride] | -12.7 |
| CC[C@H]1CN2CC[C@]3(C(=O)Nc4ccccc43)[C@@H]2C[C@@H]1/C(=C\OC)C(=O)OC [Rhynchophylline] | -0.9 |
| CC[C@@]1(O)C(=O)OCc2c1cc1n(c2=O)Cc2cc3ccccc3nc2-1 [Camptothecin] | 0.34 |
